Drawing on PubChem BioAssay (NCATS), this text covers Potency for 17 compounds.

Test in all cases: qHTS profiling for inhibitors of Plasmodium falciparum proliferation (AID 504749); further: nearly all actives have a fitted effect of over 60% in size
What all share (settings): P. falciparum in erythrocytes, SYBR Green DNA, 72 h; series mostly up to 28.7 µM
On the technique in general: Quantitative high-throughput screening tests each substance at several concentrations.

Experiment [1] has as its system CP256. The method, boiled down:
(§1)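 Fluorescence of SYBR Green-bound parasite DNA, read at 485/535 nm, served as the growth measure. Infected erythrocytes were cultured with compound 72 h; artemisinin (0.29 uM) and DMSO wells defined the normalization range.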

Experiment [2] relates to CP262. The method, boiled down:
as §1

Experiment [3] has as its system CP266. The method, boiled down:
as §1

The subject of experiment [4] is CP268. The method, boiled down:
as §1

The subject of experiment [5] is CP291. In a few lines:
as §1

Experiment [6] deals with CP297. The method, boiled down: as §1
In experiment [7] the test system is CP305. In a few lines:
as §1

For experiment [8], the system named is CP315. The method, boiled down: as §1
Experiment [9] deals with CP325. The method, boiled down: as §1
Experiment [10] concerns CP329. The method, boiled down:
as §1

The test system of experiment [11] is CP217. In a few lines: as §1
The subject of experiment [12] is CP247. The method, boiled down:
as §1

Experiment [13] has as its system CP250. The method, boiled down: as §1
Experiment [14] relates to CP252. In a few lines:
as §1

The subject of experiment [15] is CP260. The method, boiled down:
as §1

Experiment [16] concerns CP269. In a few lines:
as §1

The subject of experiment [17] is CP286. The method, boiled down:
as §1

The test system of experiment [18] is CP237. The method, boiled down:
as §1

The subject of experiment [19] is CP238. In a few lines: as §1
Experiment [20] deals with CP265. In a few lines:
as §1

The structures appear in SMILES notation. Records with an inconclusive call do not appear. Active and inactive are the calls of the source. The call rests on the fitted dose curve; in most records, active means well fitted inhibition curve with a large enough effect; inconclusive means small, poorly fitted or top-dose-only effect; inactive means flat fitted curve, though single readings scatter.
Potency means the concentration at half of the fitted maximal effect.

Take `N[C@@H](Cc1ccc(N(CCCl)CCCl)cc1)C(=O)O`: the Potency result in [1], in experiment [2], in experiment [3], in experiment [4], in [5] and in experiment [6] was “inactive” each time. Also, the Potency entry in experiment [7], in experiment [8], in [9] and in [10] was “inactive” throughout.
As to `CCN(CC)CCN1C(=O)CN=C(c2ccccc2F)c2cc(Cl)ccc21`, the Potency result in experiment [11], in [12], in [13], in [14], in experiment [1] and in experiment [15] was “inactive” in each case. In addition, the Potency result in experiment [2], in [3], in experiment [4], in experiment [16], in experiment [17] and in [6] was “inactive” throughout. In addition, the Potency entry in experiment [7], in experiment [8] and in [9] was “inactive” in each case.
`CC(CCc1ccccc1)NC(C)C(O)c1ccc(O)cc1` (stereo not drawn): the Potency result in experiment [11], in experiment [13], in experiment [14], in experiment [1], in experiment [2] and in experiment [3] was “inactive” throughout. The Potency result in [8] was “inactive”. In [18], the Potency is 5.62 µM (active).
In the case of `CCC(COC(=O)c1cc(OC)c(OC)c(OC)c1)(c1ccccc1)N(C)C` (stereo not drawn), the Potency result in experiment [11], in experiment [19], in experiment [12], in experiment [13], in experiment [14] and in [1] was “inactive” each time. Moreover, the Potency result in [15], in experiment [2], in experiment [20], in experiment [3], in experiment [4] and in experiment [16] was “inactive” throughout. In addition, the Potency entry in [17], in experiment [5], in experiment [6], in [7], in [8] and in [9] was “inactive” throughout. For the same compound, the Potency entry in experiment [10] was “inactive”.
Take `CC(C)(C)NCC(O)c1cc(Cl)c(N)c(Cl)c1` (stereo not drawn): the Potency entry in experiment [11], in [12], in [13], in experiment [1], in experiment [3] and in experiment [4] was “inactive” in each case. In addition, the Potency result in experiment [17], in [8], in experiment [9] and in experiment [10] was “inactive” in each case. Further, the Potency in [18] is 7.94 µM (active).
Consider `CC(C)=CC1C(C(=O)OCc2cccc(Oc3ccccc3)c2)C1(C)C` (stereo not drawn), for which the Potency result in experiment [11], in experiment [18], in experiment [19], in experiment [12], in experiment [13] and in experiment [14] was “inactive” each time. Further, the Potency entry in [1], in [2], in experiment [20], in experiment [3], in experiment [4] and in experiment [16] was “inactive” in each case. In addition, the Potency entry in experiment [5], in experiment [6], in experiment [7], in [8], in experiment [9] and in experiment [10] was “inactive” throughout.
`Cc1ccc(-c2nc3ccc(C)cn3c2CC(=O)N(C)C)cc1`: the Potency entry in experiment [11], in experiment [18], in experiment [19], in [12], in experiment [13] and in experiment [14] was “inactive” throughout. In addition, the Potency result in [15], in experiment [2], in experiment [20], in experiment [3], in experiment [4] and in experiment [16] was “inactive” throughout. The Potency entry in experiment [17], in [5], in experiment [7], in [8], in [9] and in experiment [10] was “inactive” in each case.
For the compound `O=C(O)c1ccc2[nH]cc(CCCCN3CC=C(c4ccccc4)CC3)c2c1`, the Potency result in [11], in experiment [18], in experiment [19], in experiment [13], in experiment [14] and in experiment [1] was “inactive” in each case. The Potency entry in [15], in [2], in [20], in experiment [3], in [4] and in experiment [16] was “inactive” throughout. The Potency result in experiment [17], in [5], in experiment [7], in experiment [8], in experiment [9] and in experiment [10] was “inactive” throughout.
For the compound `FC(F)(F)c1cccc(C2=CCN(CCc3ccc4ccccc4c3)CC2)c1`, the Potency entry in experiment [11], in experiment [18], in [19], in [12], in experiment [13] and in experiment [14] was “inactive” in each case. The Potency entry in [15], in [2], in [20], in experiment [3], in experiment [16] and in [17] was “inactive” throughout. The Potency result in experiment [5], in experiment [6], in experiment [7], in experiment [8], in experiment [9] and in experiment [10] was “inactive” in each case.
`Fc1ccc(C(OCCN2CCN(CCCc3ccccc3)CC2)c2ccc(F)cc2)cc1`: the Potency in [11] was 8.91 µM (active); in experiment [18], 10 µM (active); in experiment [19], 12.6 µM (active); in [12], 10 µM (active); in experiment [14], 11.2 µM (active); in experiment [15] it was 10 µM (active). The Potency in [16] was 15.1 µM (active); in experiment [17], 11.2 µM (active); in [5] it was 10.7 µM (active); in [7], 10.7 µM (active); in [9], 15.1 µM (active). Besides, the Potency result in experiment [2] is “inactive”.
With `Cc1ccc(S(=O)(=O)N[C@@H](CCCCN)C(=O)CCl)cc1`, the Potency is 5.62 µM (active) in experiment [12], 7.94 µM (active) in experiment [13] and 7.94 µM (active) in experiment [1]. Besides, the Potency entry in [3], in experiment [4], in [16], in [6] and in experiment [8] was “inactive” throughout.
Turning to `O=C1NCN(c2ccccc2)C12CCN(CC1COc3ccccc3O1)CC2` (stereo not drawn), the Potency result in [11], in experiment [19], in experiment [12], in [13], in experiment [14] and in [1] was “inactive” in each case. Moreover, the Potency result in [2], in experiment [20], in experiment [3], in experiment [4], in [16] and in [17] was “inactive” each time. In addition, the Potency result in experiment [5], in experiment [6], in experiment [7], in [8], in experiment [9] and in [10] was “inactive” each time.
Turning to `c1ccc2c(c1)OCC(C1=NCCN1)O2` (stereo not drawn), the Potency entry in experiment [11], in experiment [19], in experiment [13], in experiment [14], in experiment [1] and in [2] was “inactive” each time. The Potency result in [20], in [3], in experiment [4], in experiment [16], in experiment [17] and in experiment [5] was “inactive” each time. Further, the Potency result in experiment [6], in experiment [7], in [8], in experiment [9] and in experiment [10] was “inactive” throughout.
Turning to `C=C1CC[C@@]2(O)[C@H]3Cc4ccc(O)c5c4[C@@]2(CCN3CC2CC2)[C@H]1O5`, the Potency entry in experiment [11], in experiment [19], in experiment [12], in experiment [13], in experiment [14] and in experiment [1] was “inactive” each time. The Potency result in [2], in experiment [20], in experiment [3], in experiment [4], in experiment [16] and in experiment [17] was “inactive” in each case. Besides, the Potency result in [5], in [6], in experiment [7], in experiment [8], in experiment [9] and in experiment [10] was “inactive” in each case.
As to `Clc1cccc(N2CCNCC2)c1`, the Potency result in [11], in experiment [19], in [12], in [13], in experiment [14] and in experiment [1] was “inactive” throughout. The Potency entry in [15], in experiment [2], in experiment [20], in [3], in experiment [4] and in experiment [16] was “inactive” throughout. In addition, the Potency result in experiment [17], in experiment [5], in experiment [7], in experiment [8], in experiment [9] and in experiment [10] was “inactive” throughout.
Turning to `CCN(CC)CCOC(=O)C(O)(c1ccccc1)c1ccccc1`, the Potency result in experiment [11], in experiment [18], in experiment [19], in experiment [12], in [13] and in [14] was “inactive” each time. Further, the Potency entry in [15], in experiment [2], in experiment [20], in [3], in experiment [4] and in experiment [16] was “inactive” each time. For the same compound, the Potency entry in experiment [17], in experiment [5], in [7], in experiment [8], in [9] and in [10] was “inactive” in each case.
Take `CC(=O)[C@H]1CC[C@H]2[C@@H]3CC[C@H]4C[C@](C)(O)CC[C@]4(C)[C@H]3CC[C@]12C`: the Potency entry in [11], in [18], in experiment [19], in experiment [12], in experiment [13] and in experiment [14] was “inactive” each time. In addition, the Potency entry in [1], in [2], in experiment [20], in experiment [3], in experiment [4] and in [16] was “inactive” each time. Also, the Potency entry in experiment [17], in experiment [5], in [6], in experiment [7], in experiment [8] and in experiment [9] was “inactive” each time. In addition, the Potency entry in [10] is “inactive”.
